# In PubChem BioAssay (NCI):
# This is part of a sample that, as a whole, favours compounds with a hit. Of some 83,000 tested, about 20% had one in any assay.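 Compound tested at a single concentration for 48 hours in 96-well plates; a percent growth value below 10 was scored as active.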 A number with no mark means an inactive call. Activity calls are given as the source filed them.
# Key:
# Assay in all cases: NCI-60 one-dose screen, 48 h (100 = growth as untreated, 0 = no growth, -100 = all killed)
# Conditions in all cases: 10 µM unless noted
# SK-MEL-2 melanoma = system: SK-MEL-2 melanoma
# EKVX NSCLC = system: EKVX NSCLC
# SN12C renal = system: SN12C renal
# UO-31 renal = system: UO-31 renal
# TK-10 renal = system: TK-10 renal
# ACHN renal = system: ACHN renal
# CAKI-1 renal = system: CAKI-1 renal
# A498 renal = system: A498 renal
# CCRF-CEM leukemia = system: CCRF-CEM leukemia
# MOLT-4 leukemia = system: MOLT-4 leukemia
# SR leukemia = system: SR leukemia
# RPMI-8226 leukemia = system: RPMI-8226 leukemia
# OVCAR-8 ovarian = system: OVCAR-8 ovarian
# OVCAR-5 ovarian = system: OVCAR-5 ovarian
# OVCAR-4 ovarian = system: OVCAR-4 ovarian
# SK-OV-3 ovarian = system: SK-OV-3 ovarian
# IGROV1 ovarian = system: IGROV1 ovarian
# HS 578T breast = system: HS 578T breast
# NCI/ADR-RES ovarian = system: NCI/ADR-RES ovarian
# OVCAR-3 ovarian = system: OVCAR-3 ovarian
SMILES,growth (SK-MEL-2 melanoma),growth (EKVX NSCLC),growth (SN12C renal),growth (UO-31 renal),growth (TK-10 renal),growth (ACHN renal),growth (CAKI-1 renal),growth (A498 renal),growth (CCRF-CEM leukemia),growth (MOLT-4 leukemia),growth (SR leukemia),growth (RPMI-8226 leukemia),growth (OVCAR-8 ovarian),growth (OVCAR-5 ovarian),growth (OVCAR-4 ovarian),growth (SK-OV-3 ovarian),growth (IGROV1 ovarian),growth (HS 578T breast),growth (NCI/ADR-RES ovarian),growth (OVCAR-3 ovarian)
O=C1c2cccnc2C(=O)c2c1c(C(=O)NCCn1ccnc1)c1ccccn21,26.6%,56.9%,4.77% (active),61.3%,116%,31.5%,86.9%,57.3%,11.8%,1.95% (active),7.94% (active),55.8%,4.37% (active),92.1%,-47.6% (active),48.4%,26.3%,65.6%,75.3%,–
COc1cc(-n2cc(-c3cc(O)c(C/C=C(\C)CCC=C(C)C)c(O)c3)nn2)cc2c1O[C@]1(C)CC[C@@H](O)C(C)(C)[C@H]1C2,-17.1% (active),28%,24.9%,-53.8% (active),40.2%,16.6%,12%,10.7%,0.511% (active),-0.403% (active),4.49% (active),-17.8% (active),16.4%,29.6%,37.9%,34.8%,23.8%,19.6%,17.3%,-19.6% (active)
COc1ccc(/C=C2\COc3ccc(O)cc3C2=O)c(OC)c1OC,102%,93.9%,66.3%,71.5%,109%,80.1%,68.2%,113%,8.08% (active),73.2%,16.5%,8.76% (active),67%,95.8%,79.3%,112%,91.3%,78%,55.1%,57.2%
Clc1ccc(CNc2c3ccccc3nc3ccccc23)cc1,72.4%,62.6%,39.1%,27%,49.7%,22.8%,41.4%,20.8%,30.2%,4.63% (active),2.32% (active),8.02% (active),31.9%,50.5%,33.1%,60%,31.7%,53.8%,36.7%,51.1%
Cn1c(-c2ccc(Br)cc2)c(O)c(=O)c2c(F)cccc21,87.1%,56%,68.8%,26.3%,42.4%,37%,47.9%,62.3%,94.1%,99%,102%,104%,50.9%,63.8%,52.1%,46.3%,48.6%,84.9%,21.8%,51.7%
CC(C)CCC[C@@H](C)[C@H]1CC[C@H]2[C@@H]3CC=C4C[C@@H](C(C(=O)O)C(=O)O)CC[C@]4(C)[C@H]3CC[C@]12C,-58.5% (active),-32.4% (active),-12.2% (active),-53.4% (active),-52% (active),-17.7% (active),-51% (active),-84.4% (active),-24.3% (active),-56.2% (active),-39.7% (active),-26.9% (active),-19.8% (active),45.2%,0.439% (active),-5.5% (active),-35.5% (active),-12.7% (active),-1.29% (active),-73.5% (active)
O=C(Cn1c2c(c3ccccc31)CCCC2)Nc1ccc(-c2nc3ccccc3s2)cc1,98.6%,108%,103%,92.6%,98.9%,112%,100%,94%,93.2%,98.8%,88.8%,116%,107%,99.5%,104%,114%,83.8%,112%,109%,110%
COC(=O)c1n[nH]c2ccc3nc(-c4cn[nH]c4C(F)(F)F)c4c(c3c12)CCCC4,11.9%,64%,47.7%,29%,19.4%,39%,15.3%,5.79% (active),42.8%,50.4%,11.9%,57.5%,34.6%,70.2%,62.5%,15.3%,19.5%,9.88% (active),83.7%,–
CCOC(=O)c1cnc2ccccc2c1Cl,109%,103%,102%,95.1%,84.4%,99.4%,94.8%,56.6%,118%,99.9%,109%,114%,99.6%,98.3%,84.7%,101%,122%,92.9%,105%,106%
Brc1ccc2[nH]cc(-c3nonc3-c3c[nH]c4ccccc34)c2c1,54%,28.4%,57.1%,30.4%,41.7%,34.2%,25.3%,43%,38.8%,27%,28.1%,48.7%,47%,48.9%,46.1%,60.5%,43.6%,52.8%,42.6%,45.4%
O=C(Cn1cc(CN2C(=O)c3ccccc3S2(=O)=O)nn1)Nc1nc2ccccc2s1,95.3%,105%,105%,69.1%,97.5%,90.5%,89.6%,108%,113%,115%,121%,107%,102%,101%,100%,79%,93.4%,110%,97.6%,102%
Cn1cccc1C(=O)C1C(c2cccc([N+](=O)[O-])c2)C2C3CCCCC3CN2C12C(=O)Nc1ccc(Cl)cc12 (stereo not drawn),66.5%,46.4%,59.4%,45.5%,103%,59.9%,17.4%,86%,58.6%,28%,5.9% (active),19.6%,63.8%,68.1%,70.5%,70.1%,8.94% (active),55.7%,51%,70.2%
O=C1Nc2ccc(Br)cc2/C1=N/c1n[nH]c(=S)s1,105%,100%,96.6%,86.4%,104%,96.3%,74.6%,92.4%,104%,100%,83.5%,103%,95%,110%,108%,93.2%,105%,93.9%,95.7%,104%
CSc1nc2sc3c(c2c(=O)n1-c1ccc([N+](=O)[O-])cc1)CCCCC3,101%,85.7%,88.3%,90.8%,92.9%,67.5%,71%,80.2%,93.3%,93.3%,85.4%,99.4%,73%,87.8%,82.4%,69.5%,84.8%,82.3%,89.6%,103%
